In PubChem BioAssay (NCI):
The panel holds about 83,000 compounds, 20% with a hit somewhere; the sample as a whole holds those more often.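 48-hour exposure, single concentration, 96-well plates; percent growth endpoint where 0 means no net growth. Active: below 10.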 Active and inactive are the calls of the source.

How the values were obtained:
Assay in all cases: NCI-60 one-dose screen, 48 h (100 = growth as untreated, 0 = no growth, -100 = all killed)
Settings in all cases: 10 µM unless noted
NCI-H23 lung = system: NCI-H23 lung
NCI-H226 lung = system: NCI-H226 lung
NCI-H322M lung = system: NCI-H322M lung
HOP-62 NSCLC = system: HOP-62 NSCLC
NCI-H460 lung = system: NCI-H460 lung
HOP-92 NSCLC = system: HOP-92 NSCLC
A549/ATCC NSCLC = system: A549/ATCC NSCLC
786-0 renal = system: 786-0 renal
COLO 205 colon = system: COLO 205 colon

Measured: growth

N#Cc1c(-c2ccccc2)cc(-c2ccccc2)n(CCC(=O)O)c1=O
inactive: NCI-H23 lung 72.9% | NCI-H226 lung 69.2% | NCI-H322M lung 91.2% | HOP-62 NSCLC 51.9% | NCI-H460 lung 45.3% | HOP-92 NSCLC 74.8% | A549/ATCC NSCLC 46.6% | 786-0 renal 62.6% | COLO 205 colon 61.2%

C/C(=C\CCc1ccoc1)CC/C=C(\C)CCCNc1ccc(F)cc1
inactive: NCI-H23 lung 100% | NCI-H226 lung 88.5% | NCI-H322M lung 85.4% | HOP-62 NSCLC 93.6% | NCI-H460 lung 92.7% | HOP-92 NSCLC 96.3% | A549/ATCC NSCLC 80.4% | 786-0 renal 95.1% | COLO 205 colon 98.1%

COc1ccc2ncccc2c1Cc1c(OC)ccc2ncccc12
inactive: NCI-H23 lung 80.1% | NCI-H226 lung 80% | NCI-H322M lung 96.6% | HOP-62 NSCLC 65% | NCI-H460 lung 82.4% | HOP-92 NSCLC 58.1% | A549/ATCC NSCLC 64.5% | 786-0 renal 89.1% | COLO 205 colon 79.9%

CN(C)c1ccc(-n2nc3ccccc3n2)cc1
inactive: NCI-H23 lung 95.6% | NCI-H226 lung 86.4% | NCI-H322M lung 111% | HOP-62 NSCLC 78% | NCI-H460 lung 105% | HOP-92 NSCLC 86.9% | A549/ATCC NSCLC 92.3% | 786-0 renal 83.3% | COLO 205 colon 102%

O=c1oc2c(cc1-c1ccc([N+](=O)[O-])cc1)C(O)Oc1ccccc1-2 (configuration not stated)
inactive: NCI-H23 lung 89.3% | NCI-H226 lung 101% | NCI-H322M lung 107% | HOP-62 NSCLC 98.1% | NCI-H460 lung 97.2% | A549/ATCC NSCLC 78.7% | 786-0 renal 98% | COLO 205 colon 93.5%
active: HOP-92 NSCLC -13.6%

CCN(CC)CCCCCCCNc1c2ccc(Cl)cc2nc2ccc(OC)cc12
active: NCI-H23 lung -24.3% | NCI-H226 lung -18.2% | NCI-H322M lung -35% | HOP-62 NSCLC -49.2% | NCI-H460 lung -67.6% | HOP-92 NSCLC -62.1% | A549/ATCC NSCLC -37.9% | 786-0 renal -57.5% | COLO 205 colon -92.5%

N/C(=N\C(N)=N\c1nc2ccccc2s1)c1ccnc(Cl)c1
inactive: NCI-H23 lung 43.4% | NCI-H226 lung 48.8% | NCI-H322M lung 70.1% | HOP-62 NSCLC 44.4% | NCI-H460 lung 17.3% | HOP-92 NSCLC 73.9% | A549/ATCC NSCLC 47.4% | 786-0 renal 41.1% | COLO 205 colon 18.1%

O=C1CSC(c2ccccc2O)N1c1nnc(Cn2ccnc2)o1 (configuration not stated)
inactive: NCI-H23 lung 67.9% | NCI-H226 lung 91.4% | NCI-H322M lung 69.6% | HOP-62 NSCLC 67.2% | NCI-H460 lung 34.8% | HOP-92 NSCLC 69.1% | A549/ATCC NSCLC 66.5% | 786-0 renal 59.1% | COLO 205 colon 92.6%

NC(=O)c1cc(Cl)ccc1NC(=O)c1ccccc1-c1ccccc1
inactive: NCI-H23 lung 39.9% | NCI-H226 lung 57.7% | NCI-H322M lung 30% | HOP-62 NSCLC 39% | NCI-H460 lung 13.2% | HOP-92 NSCLC 67.7% | A549/ATCC NSCLC 35.6% | 786-0 renal 26.6%
active: COLO 205 colon -14.1%

O=C(CSc1nnc(-c2cc(-c3ccccc3)nc3ccccc23)o1)c1ccc(Br)cc1
inactive: NCI-H23 lung 106% | NCI-H226 lung 104% | NCI-H322M lung 103% | HOP-62 NSCLC 101% | NCI-H460 lung 106% | HOP-92 NSCLC 114% | A549/ATCC NSCLC 105% | 786-0 renal 104% | COLO 205 colon 119%

Nc1ccc(N=Nc2ccccc2)cc1[N+](=O)[O-]
inactive: NCI-H23 lung 90.7% | NCI-H226 lung 86% | NCI-H322M lung 80.5% | HOP-62 NSCLC 91.9% | NCI-H460 lung 100% | HOP-92 NSCLC 91.7% | A549/ATCC NSCLC 85.9% | 786-0 renal 107% | COLO 205 colon 95%

N#CSCC1CC(O)(c2ccccc2)C(c2ccccc2)C(c2ccc(Cl)cc2)O1 (configuration not stated)
inactive: NCI-H226 lung 19.7% | NCI-H322M lung 52.3%
active: NCI-H23 lung -78.6% | HOP-62 NSCLC 5.71% | NCI-H460 lung -68.7% | HOP-92 NSCLC -29.6% | A549/ATCC NSCLC -53.7% | 786-0 renal -74.3% | COLO 205 colon -98.3%

CCN(CC)c1ccc(C(=C2C=CC(=[N+](CC)Cc3cccc(S(=O)(=O)O)c3)C=C2)c2ccc(N(CC)Cc3cccc(S(=O)(=O)O)c3)cc2)cc1
inactive: NCI-H23 lung 45.2% | NCI-H226 lung 71.3% | NCI-H322M lung 58.3% | NCI-H460 lung 49.1% | HOP-92 NSCLC 66.3% | 786-0 renal 55.9% | COLO 205 colon 14%
active: HOP-62 NSCLC 1.01% | A549/ATCC NSCLC -4.01%

N[C@H](CS)C(=O)O
inactive: NCI-H23 lung 102% | NCI-H226 lung 105% | NCI-H322M lung 83.8% | HOP-62 NSCLC 101% | NCI-H460 lung 103% | HOP-92 NSCLC 86.4% | A549/ATCC NSCLC 99.5% | 786-0 renal 105% | COLO 205 colon 120%

Cc1[nH]c(=O)[nH]c(=O)c1CCSSCCc1c(C)[nH]c(=O)[nH]c1=O
inactive: NCI-H23 lung 107% | NCI-H226 lung 102% | NCI-H322M lung 89.9% | HOP-62 NSCLC 97.2% | NCI-H460 lung 108% | HOP-92 NSCLC 116% | A549/ATCC NSCLC 103% | 786-0 renal 103% | COLO 205 colon 107%

O=c1[nH]c(SCc2ccccc2)nc2nc(Nc3ccc(NC(=S)Nc4ccccc4)cc3)nc(-c3ccc(O)cc3O)c12
inactive: NCI-H23 lung 97.3% | NCI-H226 lung 93.2% | NCI-H322M lung 121% | HOP-62 NSCLC 102% | NCI-H460 lung 103% | A549/ATCC NSCLC 105% | 786-0 renal 94.7% | COLO 205 colon 98.2%
active: HOP-92 NSCLC -2.6%

NS(=O)(=O)c1ccc(-n2nc(-c3ccc(Br)cc3)ccc2=O)cc1
active: HOP-92 NSCLC -30.5% [100 µM]
inactive: NCI-H23 lung 61.3% [100 µM] | NCI-H226 lung 79.5% [100 µM] | NCI-H322M lung 87.7% [100 µM] | HOP-62 NSCLC 20% [100 µM] | NCI-H460 lung 67.2% [100 µM] | A549/ATCC NSCLC 58% [100 µM] | 786-0 renal 46.7% [100 µM] | COLO 205 colon 80.2% [100 µM]

Nc1ccccc1-c1ccn[nH]1
inactive: NCI-H23 lung 110% | NCI-H226 lung 86.8% | NCI-H322M lung 93.8% | HOP-62 NSCLC 87.4% | NCI-H460 lung 104% | HOP-92 NSCLC 91.4% | A549/ATCC NSCLC 89.6% | 786-0 renal 98.9% | COLO 205 colon 86.6%

CCCCN=C(N)c1ccc(OCCSCCOc2ccc(C(N)=NCCCC)cc2)cc1
inactive: NCI-H23 lung 40.4% | NCI-H226 lung 59.2% | NCI-H322M lung 69.2% | HOP-62 NSCLC 67.7% | NCI-H460 lung 30.3% | HOP-92 NSCLC 40.1% | A549/ATCC NSCLC 19.5% | 786-0 renal 82.5%
active: COLO 205 colon 7.64%

CCN(CC)CCNCC(=O)Oc1ccc(/C=C/C(=O)CC(=O)/C=C/c2ccc(OC(=O)CNCCN(CC)CC)c(OC)c2)cc1OC
inactive: NCI-H226 lung 21% | NCI-H322M lung 55.4% | HOP-62 NSCLC 34% | HOP-92 NSCLC 39.1% | A549/ATCC NSCLC 38.2% | COLO 205 colon 17.1%
active: NCI-H23 lung 5.35% | NCI-H460 lung 3.7% | 786-0 renal -34.9%

O=C1/C(=C/c2ccc(F)cc2)Cc2ccccc21
inactive: NCI-H23 lung 99.7% | NCI-H226 lung 94.2% | NCI-H322M lung 95.2% | HOP-62 NSCLC 96.2% | NCI-H460 lung 103% | HOP-92 NSCLC 80.4% | A549/ATCC NSCLC 91.7% | 786-0 renal 96% | COLO 205 colon 115%

CCOC1Oc2ccccc2C(=O)/C1=N/c1nccs1 (configuration not stated)
active: HOP-92 NSCLC -23.6%
inactive: NCI-H23 lung 95.2% | NCI-H226 lung 84% | NCI-H322M lung 99.7% | HOP-62 NSCLC 92.7% | NCI-H460 lung 106% | A549/ATCC NSCLC 111% | 786-0 renal 100% | COLO 205 colon 95.1%

C[C@H](C(=O)N[C@@H](Cc1ccc(-c2ccccc2)cc1)C(=O)NC1CC(C)(C)N(C)C(C)(C)C1)c1ccc(-c2ccccc2)c(F)c1
active: NCI-H23 lung -71% | NCI-H226 lung -49.1% | NCI-H322M lung -62.3% | HOP-62 NSCLC -73.5% | NCI-H460 lung -75.8% | HOP-92 NSCLC -75.5% | A549/ATCC NSCLC -79.1% | 786-0 renal -91.3% | COLO 205 colon -69.6%

CCCCCc1c(C)[nH]c(/C=C2\N=C(c3ccc[nH]3)C=C2Oc2ccccc2)c1C
active: NCI-H23 lung -80.2% [100 µM] | NCI-H226 lung -38.2% [100 µM] | NCI-H322M lung -49.8% [100 µM] | HOP-62 NSCLC -46.4% [100 µM] | NCI-H460 lung -38.6% [100 µM] | HOP-92 NSCLC -41.3% [100 µM] | A549/ATCC NSCLC -81.6% [100 µM] | 786-0 renal -76.3% [100 µM] | COLO 205 colon -53.9% [100 µM]

CSc1nc(-c2ccc(O)cc2O)c2c(=O)[nH]c(Nc3ccc(S(=O)(=O)Nc4nc(C)cc(C)n4)cc3)nc2n1
inactive: NCI-H23 lung 105% | NCI-H226 lung 105% | NCI-H322M lung 108% | HOP-62 NSCLC 89.6% | NCI-H460 lung 111% | HOP-92 NSCLC 24.6% | A549/ATCC NSCLC 112% | 786-0 renal 100% | COLO 205 colon 112%

CC(=O)N1N=C(c2ccc(C(F)(F)F)cc2)CC1c1ccc2c(c1)OCO2 (configuration not stated)
inactive: NCI-H23 lung 79.2% | NCI-H226 lung 96.5% | NCI-H322M lung 84.8% | HOP-62 NSCLC 102% | NCI-H460 lung 85% | HOP-92 NSCLC 77.5% | A549/ATCC NSCLC 91.2% | 786-0 renal 87.4% | COLO 205 colon 100%

C[C@@H]1[C@H]2[C@H](C=C3[C@@H]4CC[C@H]5Cc6nc7c(nc6C[C@]5(C)[C@H]4C[C@@H](O)[C@@]32C)C[C@@H]2CC[C@H]3C4=C[C@@H]5O[C@@]6(CC[C@](C)(CO)O6)[C@@H](C)[C@@]5(O)[C@@]4(C)[C@H](O)C[C@@H]3[C@@]2(C)C7)O[C@]12CCC(C)(C)O2
inactive: NCI-H23 lung 33.6% | NCI-H226 lung 20.7% | NCI-H322M lung 27.8% | A549/ATCC NSCLC 12.8%
active: HOP-62 NSCLC -24.5% | NCI-H460 lung 0.313% | HOP-92 NSCLC -4.69% | 786-0 renal -25.3% | COLO 205 colon -39.3%

O=C(CNC(=O)c1cccc2ccccc12)Nc1ccccc1Oc1cccc(O)c1
inactive: NCI-H23 lung 41.5% [5 µM] | NCI-H226 lung 58.6% [5 µM] | NCI-H322M lung 45.1% [5 µM] | HOP-62 NSCLC 19.2% [5 µM] | NCI-H460 lung 11.2% [5 µM] | HOP-92 NSCLC 72.9% [5 µM] | A549/ATCC NSCLC 21.8% [5 µM] | 786-0 renal 19.6% [5 µM] | COLO 205 colon 33.8% [5 µM]
